Measurements from PubChem BioAssay.
Activity calls are given as the source filed them.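 Rule for the calls, unless noted: active = visual image review flags a hit and inhibition of aggregation exceeds 20%; inconclusive = visual hit but inhibition at or below 20%; inactive = no hit on visual image review.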

Experiments:
[1] = inhibitors of TNFa-induced NFkB p65 translocation, primary screen, imaging, HUVEC, MLSMR starter and 10KST1 sets (AID 438;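 active = inhibition above 20% together with a positive visual image hit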;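 note: compound added about 3h40 before a 20 min TNFalpha stimulation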;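 for inhibition: signal is the nuclear over cytoplasmic p65 intensity ratio per well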); settings: HUVEC TNFa-induced p65 nuclear translocation; cell count: measured here: nuclei count (cytotoxicity indicator), at 2.08 µM; inhibition: at 2 µM, stronger effect = higher value, 0% TNFa-plus-vehicle, 100% no-TNFa wells
[2] = inhibitors of mutant huntingtin aggregation, primary screen, imaging, exon1htt(103Q)mCFP cells, high-content imaging (AID 483); settings: exon1htt(103Q)mCFP cell line, aggregate imaging, at 2 µM; inhibition of aggregation: stronger effect = higher value; nuclei count: measured here: cell count, toxicity;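 note: compound exposure lasted 3 days before fixation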;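 for nuclei count: percent of the per-plate median nuclei count of sample wells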
[3] = inhibitors of E-selectin induction by TNFa, primary screen, imaging, HUVEC, immunofluorescence, MLSMR starter and 10KST1 sets (AID 487;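 active = visually confirmed hit in the image check and inhibition above 20%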;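 for inhibition: signal is fraction of cell area covered by stained E-selectin grains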;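 for nuclei count: 100% = median nuclei count of all wells on the same plate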); settings: HUVEC TNFalpha-induced E-selectin immunofluorescence imaging, at 2 µM; inhibition: stronger effect = higher value; nuclei count: measured here: cell number, toxicity
[4] = target: Voltage-gated potassium channel subunit beta-2 (Rattus norvegicus) (UniProt P62483); experiment: KvBeta enzyme negative modulators, primary screen, biochemical, NADPH fluorescence (AID 622;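 active = fluorescence slope higher than the sample average by over 3 SD, cut at about -0.22 in these data, passing the limit was not always enough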;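 note: slope of raw intensity against log time taken from 70 to 1610 s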); settings: recombinant KvBeta, 4-cyanobenzaldehyde reduction, at 10 µM, stronger effect = higher value
Chain of Voltage-gated potassium channel subunit beta-2 (Rattus norvegicus) (P62483 whole entry, looked up): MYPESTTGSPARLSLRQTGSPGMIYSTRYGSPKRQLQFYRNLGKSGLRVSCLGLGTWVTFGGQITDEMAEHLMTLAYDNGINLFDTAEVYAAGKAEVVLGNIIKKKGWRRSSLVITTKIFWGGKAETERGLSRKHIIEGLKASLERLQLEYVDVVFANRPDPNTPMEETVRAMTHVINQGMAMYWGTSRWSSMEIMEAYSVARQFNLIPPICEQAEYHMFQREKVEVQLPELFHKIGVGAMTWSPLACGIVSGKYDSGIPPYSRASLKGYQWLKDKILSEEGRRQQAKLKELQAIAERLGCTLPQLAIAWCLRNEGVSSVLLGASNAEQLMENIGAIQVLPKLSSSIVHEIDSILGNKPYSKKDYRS

[5] = target: Voltage-gated potassium channel subunit beta-2 (Rattus norvegicus) (UniProt P62483); experiment: KvBeta positive modulators, primary screen, biochemical, NADPH fluorescence (AID 623;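 active = NADPH fluorescence slope more negative than the mean of all samples by about 3 SD, 99.7% confidence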;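 note: fluorescence intensity change per second fitted from 20 to 320 s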); settings: Recombinant KvBeta, NADPH fluorescence decrease slope, 10 min; at 10 µM; stronger effect = lower value
[6] = target: Alpha-2C adrenergic receptor (Homo sapiens) (UniProt P18825); experiment: modulators of alpha2C/GIRK thallium flux, primary screen, cell-based, HEK293 alpha2C/GIRK1/2 (AID 624;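 active = fluorescence slope after compound addition differing from the mean of all screened samples at 99.7% confidence, in either direction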;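 note: slope of fluorescence ratio to pre-addition baseline per second over 15 to 24 s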); settings: thallium flux BTC fluorescence, at 10 µM, actives lie on both sides
Chain of Alpha-2C adrenergic receptor (Homo sapiens) (P18825 whole entry, looked up): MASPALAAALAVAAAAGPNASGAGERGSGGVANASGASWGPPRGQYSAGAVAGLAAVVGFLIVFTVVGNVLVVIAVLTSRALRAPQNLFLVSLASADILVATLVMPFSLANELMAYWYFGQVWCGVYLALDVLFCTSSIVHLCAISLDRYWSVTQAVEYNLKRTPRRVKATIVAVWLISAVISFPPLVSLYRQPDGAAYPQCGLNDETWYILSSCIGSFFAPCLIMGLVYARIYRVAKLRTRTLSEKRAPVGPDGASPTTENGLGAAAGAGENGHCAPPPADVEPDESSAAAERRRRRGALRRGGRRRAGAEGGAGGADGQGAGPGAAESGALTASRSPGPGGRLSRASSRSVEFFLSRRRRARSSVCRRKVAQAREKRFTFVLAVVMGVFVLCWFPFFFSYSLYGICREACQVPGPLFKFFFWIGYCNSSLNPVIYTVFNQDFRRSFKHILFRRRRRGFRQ

[7] = inhibitors of Sendai virus-induced IRF3 signaling, primary screen, TLR/RLR signaling modifier project, cell-based, Sendai virus stimulus, luciferase, 10K MLSCN set (AID 602276;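 active = inhibition at or above 50% at 10 µM; inactive = inhibition below 50%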;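 note: firefly luciferase from ISG56 promoter only with Renilla not read in this screen; 0% = Sendai virus plus DMSO and 100% = medium plus DMSO without virus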); settings: HEK293 RL24 IRF3 luciferase reporter, at 10 µM, stronger effect = higher value
[8] = inhibitors of poly I:C-induced TLR3 signaling, primary screen, cell-based, poly I:C stimulus, luciferase, 10K MLSCN set (AID 602277;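 active = inhibition of the reporter signal at or above 50%; inactive = inhibition below 50%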); settings: HEK293-TLR3 RL24 IRF3 luciferase reporter, at 10 µM, stronger effect = higher value

| Compound | cell count [1] | inhibition [1] | inhibition of aggregation [2] | nuclei count [2] [%] | inhibition [3] | nuclei count [3] [%] | fluorescence slope [4] | NADPH fluorescence slope [5] | slope [6] | inhibition [7] | inhibition [8] |
| --- | --- | --- | --- | --- | --- | --- | --- | --- | --- | --- | --- |
| c1ccc2c(Cn3ccnc3)c[nH]c2c1 | 410 | 6.5% (inactive) | -17.6% (inactive) | 90 | -12.3% (inactive) | 96.2 | -0.414 (inactive) | -0.000163 (inactive) | 0.00685 (inactive) | 6.54% (inactive) | 38.9% (inactive) |
| CCOC(=O)N1CCN(C(=O)c2ccc(CS(=O)(=O)c3c(Cl)cccc3Cl)o2)CC1 | 512 | -5% (inactive) | 2.1% (inactive) | 102 | -97.8% (inactive) | 116 | -0.419 (inactive) | -6.8e-05 (inactive) | 0.00631 (inactive) | -2.6% (inactive) | 21.2% (inactive) |
| CCC(C)NC(=O)C1(C)CCC(=O)N1CCc1ccc(OC)c(OC)c1 (stereo not given) | 447 | -5.7% (inactive) | -2.3% (inactive) | 105 | 0.6% (inactive) | 103 | -0.606 (inactive) | -8.3e-06 (inactive) | 0.00621 (inactive) | 5.13% (inactive) | 9.44% (inactive) |
| COc1ccc(C(=O)N(CCCO)Cc2cc3c(C)ccc(C)c3[nH]c2=O)cc1OC | 647 | -3% (inactive) | 12.4% (inactive) | 91.4 | 19.2% (inactive) | 86.7 | -0.389 (inactive) | -0.00013 (inactive) | 0.00636 (inactive) | 8.26% (inactive) | 19% (inactive) |
| CC(=O)C1=C(C)NC(C)=C(C(C)=O)C1c1cccs1 | 466 | 3.5% (inactive) | -5.6% (inactive) | 103 | 28.1% (inactive) | 108 | -0.369 (inactive) | 2.7e-05 (inactive) | 0.00356 (inactive) | 1.28% (inactive) | 39.4% (inactive) |
| CNC(=O)c1nnn(Cc2ccccc2)c1NC(C)=O | 539 | -14.7% (inactive) | -9.5% (inactive) | 102 | -73.3% (inactive) | 92.3 | -0.601 (inactive) | 4e-05 (inactive) | 0.00612 (inactive) | -13% (inactive) | -3.44% (inactive) |
| CN(Cc1nc(-c2ccncc2)no1)S(=O)(=O)c1ccccc1 | 560 | 0.6% (inactive) | -16.9% (inactive) | 103 | -18.6% (inactive) | 104 | -0.654 (inactive) | -4.4e-05 (inactive) | 0.00664 (inactive) | 12.9% (inactive) | 13.2% (inactive) |
| Cc1ccsc1C(C(=O)NC1CCCCC1)N(C(=O)Cc1cccs1)C1CC1 (stereo not given) | 500 | 0% (inactive) | 16.1% (inactive) | 86.8 | -62.9% (inactive) | 94.1 | -0.35 (inactive) | -4.8e-05 (inactive) | 0.00468 (inactive) | 15.2% (inactive) | 36% (inactive) |
| Cc1ccc2oc(-c3ccccc3C(=O)O)cc(=O)c2c1 | 363 | 10.8% (inactive) | 2.4% (inactive) | 107 | -59.4% (inactive) | 125 | -0.627 (inactive) | -1.2e-05 (inactive) | 0.00399 (inactive) | 12.1% (inactive) | 5.36% (inactive) |
| CC(c1ccccc1)n1cnc2ccccc21 (stereo not given) | 590 | -2.5% (inactive) | 17.1% (inactive) | 94.1 | -48% (inactive) | 148 | -0.364 (inactive) | -6.9e-05 (inactive) | 0.00531 (inactive) | 7.98% (inactive) | 19% (inactive) |
